Assay outcomes as filed in PubChem.
Rows were chosen to be rich in hits. Some 3.7% of all compounds tested hit in one or more screens of this group.
RGS4 inhibitor: blocks human RGS4-accelerated GTP hydrolysis; P49798; Transcreener GDP fluorescence polarization, RGS4-accelerated GTP hydrolysis; 390,000 compounds, 0.039% hits; Potency, µM (series often up to 114 µM), without a hit: top-dose activity change, negative = inhibition, usual class: inhibitors; further: potency means the concentration at half of the fitted maximal effect; on the % scale 0 is the no-effect control and ±100 the full control effect; nearly all actives have a fitted effect of over 75% in size
Target sequence (P49798 whole entry, looked up): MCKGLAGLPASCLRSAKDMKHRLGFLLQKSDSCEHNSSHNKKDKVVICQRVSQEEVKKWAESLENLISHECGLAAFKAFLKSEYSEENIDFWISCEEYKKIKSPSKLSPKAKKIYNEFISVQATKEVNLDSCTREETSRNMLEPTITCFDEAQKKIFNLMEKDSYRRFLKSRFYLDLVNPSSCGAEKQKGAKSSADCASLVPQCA
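MLSMR compounds (23 nl, pin-transferred) preincubated 10 min at room temperature with a 500nM (2x) first reagent, then RGS4 at 900nM (2x) plus Transcreener GDP mix added; fluorescence polarization (620/688 nm) read before and after 90 min at 30 °C.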
B2AR arrestin: recruits beta-arrestin to the human beta2-adrenergic receptor. P07550. beta-arrestin recruitment to beta2AR, cell-based reporter. Potency, µM (titrated, usually from 46.1 µM), for the others: at the highest dose activation, hits mostly activators. 330,000 compounds, 0.02% hits;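 further: potency means the concentration at half of the fitted maximal effect; 0% = DMSO controls and full agonism = EC100 isoproterenol or metaproterenol; nearly all actives have a fitted effect of over 65% in size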
Target sequence (P07550 whole entry, looked up): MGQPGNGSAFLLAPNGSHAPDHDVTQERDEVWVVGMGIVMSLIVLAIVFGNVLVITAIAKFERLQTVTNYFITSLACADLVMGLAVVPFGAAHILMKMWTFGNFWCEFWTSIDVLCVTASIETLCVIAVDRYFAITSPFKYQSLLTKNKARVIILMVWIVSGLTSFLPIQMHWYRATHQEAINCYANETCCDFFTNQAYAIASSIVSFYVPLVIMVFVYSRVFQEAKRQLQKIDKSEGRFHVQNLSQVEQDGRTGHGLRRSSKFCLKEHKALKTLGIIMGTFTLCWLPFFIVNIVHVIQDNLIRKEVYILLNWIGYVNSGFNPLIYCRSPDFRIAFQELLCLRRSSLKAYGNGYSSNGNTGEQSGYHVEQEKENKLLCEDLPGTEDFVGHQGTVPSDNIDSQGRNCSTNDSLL
DRD3 agonist: agonists of human D3 dopamine receptor; P35462; D3R DiscoveRx beta-arrestin cells, luminescence, 90 min; max activation, %; 410,000 compounds, 0.58% hits; in the data active means max activation above about 30%; further: 0% is about no effect
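Agonist mode: compounds and dopamine controls were applied to plated cells for 90 min at 37 degrees C after an overnight attachment at 1500 cells/well. Luminescent read-out followed 30 - 60 minutes at room temperature with DiscoveRx detection reagent.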
D3 antag: antagonists of human D3 dopamine receptor | AID 652054 | P35462 | max response, negative = inhibition, % | D3R cells, DiscoveRx beta-arrestin luminescence, antagonist mode; stronger effect = lower value | 360,000 compounds, 2.5% hits; in the data active means max response below about -50%; inconclusive means no clear call, values can overlap the other calls; further: on the % scale 0 is the no-effect control and ±100 the full control effect
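Cells expressing the human receptor were seeded at 1500 cells/well, incubated overnight at 37 degrees C in 5% CO2, then exposed to library compounds with dopamine controls for 90 minutes at 37 degrees C before luminescent detection.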
BRCA1 expr act: BRCA1 expression activation; MCF7-BRCA1-FFLuc reporter, luminescence, 48 h; response scale: scaled: vehicle 0%, 10 µM genistein 100%; Potency, µM (series often up to 46.1 µM), without a hit: top-dose activation, hits mostly activators; 380,000 compounds, 1.1% hits; AID 624202; further: potency means the concentration at half of the fitted maximal effect; nearly all actives have a fitted effect of over 80% in size
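Luminescence from a BRCA1-driven firefly luciferase in MCF7 cells was read after 48 h compound exposure at 37 C. Data normalized against DMSO and a 10microM genistein activation control, then curve-fitted across the titration.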
PTHR1 ag: agonists of human PTHR1 parathyroid hormone receptor. 410,000 compounds, 0.075% hits. HEK293 GP2 PTHR1 cells, GloSensor cAMP luminescence, 1 h. Q03431. Potency, µM (series often up to 115 µM), for the others: top-dose activation, actives largely listed as activators. AID 743266; further: potency means the concentration at half of the fitted maximal effect; nearly all actives have a fitted effect of over 55% in size
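HEK-293-derived GP2 cells expressing PTHR1 and a GloSensor cAMP reporter, 3,000/well, plated overnight, given luciferin plus IBMX (each 0.5 mM as added) for 1 h at 37 °C, then compound for 1 h at 37 °C. Luminescence was read after 15 min at room temperature.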
* hit, by the source's call; i = inactive; ? = inconclusive; / = no result shown; [ ] = dose if it differs, or a comment. Unless noted, the call rests on the fitted dose curve; in most records, active means well fitted curve in the direction sought with a large enough effect; inconclusive means small, poorly fitted or top-dose-only effect, or another doubt; inactive means no such curve, though single readings can be large; an effect the other way counts as inactive or inconclusive.

SMILES	RGS4 inhibitor	B2AR arrestin	DRD3 agonist	D3 antag	BRCA1 expr act	PTHR1 ag
CC(C)c1ccccc1OCC(=O)N(C)CC(=O)Nc1ccc(F)cc1	21%	0%	-36	-58*	-28%	-7%
COc1ccc([N+](=O)[O-])cc1C(=O)NC1CCN(Cc2ccccc2)CC1	-9%	/	-20	-100*	-20%	-23%
OC(CN1CCN(c2ccccn2)CC1)Cn1c2ccccc2c2ccccc21 (stereo unspecified)	4%	0%	0	0	-53%	-95%
CN(C)C(=O)C#Cc1ccccc1	-21%	0%	6	5	11%	i
c1ccc2c(C3CCO3)cccc2c1 (stereo unspecified)	-9%	0%	1	0	10%	-9%
O=C(CN1CCC(C(=O)c2ccc3c(c2)OCCO3)CC1)NCc1ccc(F)cc1	-1%	0%	-9	-3	-45%	-10%
O=C1OC(c2ccccc2)=CC1=Cc1ccccc1O	/	/	-6	-26	2%	i
O=C(N/N=C/c1cc([N+](=O)[O-])ccc1O)C1CCCCC1	-20%	-1%	-11	-88*	-79%	0%
COc1cc(C2CC(=O)Oc3c(C(CCN4CCOCC4)c4ccc(N(C)C)cc4)c(OC)cc(OC)c32)cc(OC)c1OC (stereo unspecified)	-52%	0%	-20	0	14%	-21%
COc1ccc(NC(=O)c2nc[nH]c2C(=O)NCc2ccccc2)cc1	-12%	0%	57*	-3	-16%	-5%
O=c1cc(CO)[nH]nc1CO	/	/	-5	-16	-4%	-23%
Cc1ccc(N(C)S(=O)(=O)c2cccc(C(=O)OCC(=O)N3CCCC(C)C3)c2)cc1 (stereo unspecified)	6%	0%	14	0	-8%	-33%
COC(=O)c1ccc(N2CCN(CCNC(=O)Nc3ccc(OC)cc3)CC2)cc1	-4%	0%	-1	-25	-20%	-75%
CCc1nc2ccc(C(=O)Nc3ccc(C(N)=O)cc3)cn2c1N(CCC(C)C)CCN(C)C	/	/	-7	-24	-14%	0%
O=C(CC1NCCN(Cc2ccccc2)C1=O)Nc1ccc(Cl)cc1 (stereo unspecified)	?	0%	-6	1	0%	i
O=c1[nH]c(=S)[nH]c2c1C(c1ccc(F)cc1)OC(CCc1ccccc1)C2 (stereo unspecified)	/	/	7	-18	-3%	-10%
O=C(Nc1ccccc1)C1=C[C@H](c2csc3ccccc23)C[C@H](OCc2ccc(CO)cc2)O1	1%	0%	36*	4	-70%	i
Cc1nnc(SCC(=O)Nc2cccc(S(=O)(=O)N(C)c3ccccc3)c2)s1	10%	0%	34*	41	-15%	-30%
CC(Cl)=CCn1c(NCCc2ccccc2)nc2c1c(=O)n(C)c(=O)n2C	/	/	11	75	-45%	-95%
COc1ccc(-c2noc(-c3ccoc3C)n2)cc1	18%[56.9 µM]	0%	-2	-6	11µM*	-47%
COC(=O)c1c(NC(=O)C2CCCCC2)sc2c1CC(C)(C)NC2(C)C	9%	0%	-6	-14	-30%	i
O=C(NCc1ccc(F)cc1)Nc1ccccc1	-9%	-1%	5	15	10µM*	i
Cc1ccc([N+](=O)[O-])c(OCCN2CCc3ccccc3C2)c1	-1%	-1%	15	-60*	14%	-17%
CCCCCCNS(=O)(=O)c1ccc(OC)c(OC)c1	14%	0%	32*	17	0%	-12%
COc1cccc(-c2nc(Cl)nc3cc(Cl)ccc23)c1	/	/	-4	-11	8%	i
SMILES	RGS4 inhibitor	B2AR arrestin	DRD3 agonist	D3 antag	BRCA1 expr act	PTHR1 ag
Cc1ccc(-c2cnc(N)n2C)cc1C	-21%	-1%	4	-101*	22%	-5%[57.5 µM]
COc1ccc(-n2nc3cc(C)c(NC(=O)Cc4ccc(Cl)cc4)cc3n2)cc1	6%	/	-21	/	/	-1%
CC(=O)OCCNc1cc(N2CCN(C)CC2)c2noc3c2c1C(=O)c1ccccc1-3	-31%	0%	-23	-52*	4%	-1%
Cc1cccnc1C(c1ccc(F)cc1)N(C)C(=O)C1CCN(CCCOc2ccc(F)cc2)CC1 (stereo unspecified)	/	/	-21	-94*	-6%	i
CN(c1cnn(-c2ccccc2)c(=O)c1Cl)n1cccc1	-14%	0%	-10	14	11µM*	i
CSc1nnc(NC(=O)c2nc(S(=O)(=O)Cc3cccc(C)c3)ncc2Cl)s1	-49%	0%	-2	-54*	-49%	-24%
COc1ccc(Cc2nc3ccc(C(=O)N4CCCC4)cc3o2)cc1	18%	1%	2	-3	6.3µM*	-37%
O=C(CCCOc1ccccc1)Nc1nccs1	15%	0%	-4	-57*	42%	?
CCOc1ccccc1OCCOCCN1CCN(Cc2ccccc2)CC1	-18%	0%	-19	?	-8%	i
CCc1c(C(=O)NNC(=S)NC2CCCCC2)csc1C	-14%	0%	-7	-4	2%	-18%
Brc1ccccc1OCCCCN1CCCCC1	-6%	-4%	-16	-97*	-14%	24%
CC1Cc2ccccc2N1CC(=O)Nc1ccc(N2CCOCC2)cc1 (stereo unspecified)	-11%	0%	-3	-7	-27%	-16%
CNc1nnc(CSc2nc3ccccc3s2)s1	-7%	3%	-1	0	11µM*	-14%[57.5 µM]
CCC12CN3CC(C)(CN(C1)C3c1c[nH]c3ccccc13)C2=O (stereo unspecified)	-9%	/	5	/	/	-10%
COc1cc(-c2nc(C(=O)NC3CCCCC3)cc3c2[nH]c2ccccc23)cc(OC)c1OC	14%	0%	3	71	-30%	-1%
CCOC(=O)C1(CCc2ccccc2)CCN(Cc2ccc(C(=O)OC)cc2)CC1	11%	0%	-20	-69*	-26%	-42%
O=C(NCCN1CCC(n2c(=O)[nH]c3ccccc32)CC1)C(c1ccccc1)c1ccccc1	/	/	-16	-78*	-16%	-28%
Cc1sc2ncnc(N3CCC(C(=O)Nc4cc(Cl)ccc4Cl)CC3)c2c1C	-18%	0%	42*	32	-27%	-23%
Cn1c(SCc2ccccc2Cl)nc2c([nH]c3ccccc32)c1=O	4%	/	-3	/	/	i
CN(C)CCCN1c2ccc(O)cc2Sc2ccc(Cl)cc21	/	/	-8	-110*	-75%	i
